The results in this text go back to PubChem BioAssay (Tox21).

Test [1] can be described thus: qHTS assay for small molecule agonists of the p53 signaling pathway (AID 651631; calls by dose curve; note: nearly all actives have a fitted effect of over 15% in size; note: potency is the fitted concentration of half-maximal effect). The gist of the method: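 HCT-116 cells carrying a stable p53 response element–beta-lactamase reporter were plated, rested 5 h at 37 °C, then exposed to compound in DMSO for 16 h at 37 °C; reporter activity was read as FRET substrate fluorescence after 2 h at room temperature.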
On the technique in general: qHTS replaces the single test concentration by a dilution series.

A short description of test [2]: qHTS assay for small molecule agonists of the p53 signaling pathway - cell viability (AID 651633; calls by dose curve; note: nearly all actives have a fitted effect of over 30% in size; note: potency is the fitted concentration of half-maximal effect). The gist of the method:
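p53RE-bla cells were treated with compound for 16 hours at 37 C. Cytotoxicity was then measured as CellTiter-Glo luminescence after 30 min at room temperature.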

Test [3] is described as follows: qHTS assay for small molecules that induce genotoxicity in human embryonic kidney cells expressing luciferase-tagged ATAD5 - cell viability (AID 651634; calls by dose curve; note: nearly all actives have a fitted effect of over 25% in size; note: potency is the fitted concentration of half-maximal effect). In outline: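 Live-cell protease activity (CellTiter-Fluor, fluorescence) indicates viability. HEK293T cells with luciferase-tagged ATAD5; 15.5 hr compound treatment at 37C.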
A short description of test [4]: qHTS assay for small molecule disruptors of the mitochondrial membrane potential - cell viability (AID 720634; calls by dose curve;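 note: human HepG2 liver cancer cells; nearly all actives have a fitted effect of over 20% in size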). The gist of the method: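 Human hepatoma HepG2 cells were treated for 1 hr with test chemicals, then given m-MPI dye and CellTiter-Glo. Cell viability reflects luminescence proportional to cellular ATP.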
A short description of test [5]: qHTS assay for small molecule disruptors of the mitochondrial membrane potential (AID 720635). Note: potency is the fitted concentration of half-maximal effect. In outline:
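HepG2 cells exposed to compound 1 hr at 37C, then Mito-MPS dye 30 min. Ratio read of aggregate (540/590 nm) versus monomer (490/535 nm) fluorescence.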

Test [6] in a line: qHTS assay to test for compound auto fluorescence at 590 nm (red) in HepG2 cells (AID 720674). The gist of the method:
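Seeding: 2,000 HepG2 cells/well, MEM/10% FBS, overnight 37 C. Dosing: compound vs DMSO. Incubation: 1 hr, 37 C, 5% CO2. Read: fluorescence 540 ex/590 em, Rose Bengal sodium as red reference.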

Test [7] can be described thus: qHTS assay to test for compound auto fluorescence at 460 nm (blue) in HEK293 cells (AID 720678). Note: potency is the fitted concentration of half-maximal effect. In outline:
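Intrinsic compound fluorescence is recorded in live HEK293 cultures after overnight incubation at 37C, 5% CO2, using excitation 405 nm and emission 460 nm. Values are referenced to triamterene.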

Test [8] can be described thus: qHTS assay to test for compound auto fluorescence at 590 nm (red) in HEK293 cells (AID 720679). The gist of the method: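 Red autofluorescence, HEK293 cells: 2,000 cells/well; attach 4-5 hr 37C; add 23 nL cpd or DMSO; incubate o/n 37C 5% CO2; read Ex540/Em590; Rose Bengal sodium reference.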
Test [9] is described as follows: qHTS assay to test for compound auto fluorescence at 535 nm (green) in HEK293 cells (AID 720680).
Test [10] is described as follows: qHTS assay to test for compound auto fluorescence at 460 nm (blue) in HEK293 cell free culture (AID 720681). Note: potency is the fitted concentration of half-maximal effect. The gist of the method: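 Compounds were added to cell-free DMEM with 10% FBS and fluorescence read directly. The blue channel used 405 nm excitation and 460 nm emission, with triamterene as the reference fluorophore.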
The nature of test [11]: qHTS assay to test for compound auto fluorescence at 590 nm (red) in HEK293 cell free culture (AID 720683). The gist of the method:
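Cell-free wells of DMEM with 10% FBS received compound, and intrinsic fluorescence was read at excitation/emission 540/590 nm. Values expressed as equivalence to Rose Bengal sodium.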

Test [12] is described as follows: qHTS assay to test for compound auto fluorescence at 590 nm (red) in HepG2 cell free culture (AID 720684). The gist of the method: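 Compounds are added to culture medium (MEM, 10% FBS) lacking cells, then fluorescence is read at excitation 540 nm, emission 590 nm, with Rose Bengal sodium as the equivalency standard.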
Test [13] is described as follows: qHTS assay to test for compound auto fluorescence at 535 nm (green) in HepG2 cell free culture (AID 720686).
Test [14] in a line: qHTS assay to test for compound auto fluorescence at 460 nm (blue) in HepG2 cells (AID 720687). Note: potency is the fitted concentration of half-maximal effect. In outline:
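HepG2 cells in MEM with 10% FBS, attached overnight at 37 C, were exposed to compound or DMSO for 1 hr at 37 C, 5% CO2. Blue fluorescence was read at 405/460 nm, with triamterene as reference fluorophore.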

A short description of test [15]: qHTS assay for small molecules that induce genotoxicity in human embryonic kidney cells expressing luciferase-tagged ATAD5 (AID 651632). Note: nearly all actives have a fitted effect of over 15% in size. In outline:
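Genotoxicity read-out via ATAD5-luciferase: HEK293T cells, 16 hr compound incubation at 37C, Amplite detection.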

Test [16] in a line: qHTS assay to test for compound auto fluorescence at 535 nm (green) in HepG2 cells (AID 720675).
A short description of test [17]: qHTS assay to test for compound auto fluorescence at 460 nm (blue) in HepG2 cell free culture (AID 720685). Note: potency is the fitted concentration of half-maximal effect. In outline: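 Compound (23 nL) or DMSO pinned into cell-free MEM with 10% FBS; blue fluorescence read at 405/460 nm excitation/emission, expressed as auto-fluorescence equivalency to triamterene.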
The nature of test [18]: qHTS assay to test for compound auto fluorescence at 535 nm (green) in HEK293 cell free culture (AID 720682). The gist of the method: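 Read-out: 485/535 nm fluorescence intensity, calibrated against fluorescein. Medium only (DMEM + 10% FBS, no cells); test compound or DMSO vehicle added by pintool before plate reading.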
Test [19] deals with Glucocorticoid receptor (Homo sapiens) (UniProt P04150). Kind of test: qHTS assay to identify small molecule agonists of the glucocorticoid receptor (GR) signaling pathway (AID 720691; active = well fitted activation curve with a large enough effect in the signal ratio in the repeat runs, not every such curve was filed as active; the % refers to the signal ratio; note: potency is the fitted concentration of half-maximal effect). The conditions noted are these: GR-bla HeLa, beta-lactamase reporter ratio, 18 h; activation: at 62.4 µM (top of the series). The gist of the method: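 Beta-lactamase reporter activity, read as fluorescence intensity, was measured in GR-bla HeLa cells exposed to compounds for 18 h at 37 C and then loaded with LiveBLAzer B/G FRET substrate for 2 h at room temperature.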
Chain of Glucocorticoid receptor (Homo sapiens) (P04150 whole entry, looked up): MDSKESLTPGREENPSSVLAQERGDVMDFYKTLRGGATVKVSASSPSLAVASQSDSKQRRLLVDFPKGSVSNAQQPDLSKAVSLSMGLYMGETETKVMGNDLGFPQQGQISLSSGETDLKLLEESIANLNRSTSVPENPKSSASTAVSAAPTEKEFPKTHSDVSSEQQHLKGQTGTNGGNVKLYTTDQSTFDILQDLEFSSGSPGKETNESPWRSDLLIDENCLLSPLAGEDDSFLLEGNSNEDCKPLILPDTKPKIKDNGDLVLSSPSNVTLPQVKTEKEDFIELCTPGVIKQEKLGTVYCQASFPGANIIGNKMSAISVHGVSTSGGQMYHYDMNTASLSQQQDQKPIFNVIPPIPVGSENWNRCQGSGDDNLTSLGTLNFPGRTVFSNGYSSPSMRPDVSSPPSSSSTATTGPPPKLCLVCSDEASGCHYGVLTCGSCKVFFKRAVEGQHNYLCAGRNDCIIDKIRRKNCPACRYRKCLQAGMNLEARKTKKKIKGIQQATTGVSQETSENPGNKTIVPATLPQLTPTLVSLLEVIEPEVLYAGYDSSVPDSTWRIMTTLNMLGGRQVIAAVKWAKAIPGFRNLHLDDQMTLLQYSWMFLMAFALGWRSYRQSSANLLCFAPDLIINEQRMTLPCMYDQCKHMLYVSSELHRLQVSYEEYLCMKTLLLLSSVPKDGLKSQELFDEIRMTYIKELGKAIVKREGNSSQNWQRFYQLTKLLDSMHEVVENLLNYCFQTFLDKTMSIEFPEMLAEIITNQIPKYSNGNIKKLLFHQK

The target is the same in test [20]. The test can be described thus: qHTS assay to identify small molecule antagonists of the glucocorticoid receptor (GR) signaling pathway (AID 720692; active = well fitted inhibition curve with a large enough effect in the signal ratio in the repeat runs, not every such curve was filed as active; the % refers to the signal ratio). In outline: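 Fluorescence from cleaved LiveBLAzer B/G FRET substrate reports GRE-driven beta-lactamase in HeLa cells; compounds are tested against 5 nM dexamethasone (final) over 18 h at 37 C, substrate incubation 2 h at room temperature.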

Several values for one entry are separate records, joined by “and”; a condition that tells them apart may be missing. Identical values can stand only once. Results filed as inconclusive are left out. Activity calls are given as the source filed them. Unless noted, calls come from the whole dose curve; as a rule, active = well fitted curve in the direction sought with a large enough effect in the repeat runs; inconclusive = weak or mixed curves; inactive = no such curve, though single readings can be large; an effect the other way counts as inactive or inconclusive.
Tags give direction and shape of the fitted curve or compound fluorescence and quenching.

For the compound `CS(=O)(=O)CCNCc1ccc(-c2ccc3ncnc(Nc4ccc(OCc5cccc(F)c5)c(Cl)c4)c3c2)o1`, the Potency entry in test [1], in test [2], in test [3], in [4], in test [5] and in test [6] was “inactive” throughout. The Potency result in test [7], in test [8], in [10], in test [11], in [12] and in test [13] was “inactive” throughout. Also, the Potency entry in test [14] was “inactive”. For the same compound, the outcome in test [9] was inactive.

`Nc1c2ccccc2nc2ccccc12`: the Potency is 3.35 µM (active) and 1.91 µM (active) in [1]; 11.9 µM (active) and 4.27 µM (active) in [5]; 11.2 µM [fluorescent] (active) and 31.6 µM [fluorescent] (active) in [7]; 11.2 µM (active) and 15.8 µM (active) in test [10]; 14.1 µM [fluorescent] (active) and 15.8 µM [fluorescent] (active) in [17]; 11.2 µM [fluorescent] (active) and 15.8 µM [fluorescent] (active) in test [14]. Further, the Potency result in test [15], in test [2], in test [4], in test [6], in test [16] and in test [8] was “inactive” throughout. The Potency entry in test [11], in test [12] and in [13] was “inactive” throughout. For the same compound, the call in test [9] was inactive.

Regarding `[Cl][Bi]([Cl])([c]1ccccc1)([c]1ccccc1)[c]1ccccc1`, the Potency in test [1] was 24.2 µM (active); in [2], 21.6 µM (active); in [3], 60.8 µM (active); in test [5] it was 43 µM (active). Moreover, the Potency entry in test [6], in test [16], in [7], in test [8], in test [10] and in [11] was “inactive” in each case. For the same compound, the Potency result in test [12], in test [17], in test [13] and in test [14] was “inactive” each time. Besides, the outcome in [9] and in test [18] was inactive.

As to `O=C1CCCc2c1cc1ccc3cccc4ccc2c1c34`, the Potency was 55.1 µM (active) in test [1], 8.74 µM (active) in test [5] and 22.2 µM (active) in test [19]. Further, the Potency result in test [2], in test [3], in [6], in test [16], in [7] and in [8] was “inactive” throughout. Besides, the Potency result in [10], in test [11], in test [12], in test [17] and in test [14] was “inactive” in each case. In addition, the compound was classed as inactive in test [9] and in [18].

On to `CCCCCCCCCCCCCCCS(=O)(=O)Oc1ccccc1`, for which the Potency result in test [1], in test [15], in test [2], in test [3], in test [6] and in [7] was “inactive” throughout. Besides, the Potency entry in [10], in test [11], in test [12], in test [17], in test [13] and in [14] was “inactive” in each case. Further, the Potency entry in test [19] was “inactive”. For the same compound, the compound was classed as inactive in test [9] and in test [18].

With `O=C(Nc1cccc(Cl)c1)OCC#CCCl`, the Potency in [1] is 8.63 µM (active); in test [2], 68.6 µM (active); in [3], 61.1 µM (active); in [5], 21.7 µM (active). Also, the Potency result in [15], in test [6], in [16], in test [7], in test [8] and in test [10] was “inactive” each time. Also, the Potency entry in test [11], in test [12], in test [17], in test [13] and in test [14] was “inactive” in each case. The call in test [9] and in [18] was inactive.

Turning to `O=C(O)c1cc(O)c2c(c1)C(=O)c1cccc(O)c1C2=O`, the Potency was 19.9 µM (active) in test [1] and 2.51 µM (active) in test [5]. Besides, the Potency entry in test [15], in test [2], in [4], in test [6], in [16] and in [7] was “inactive” throughout. Also, the Potency entry in test [10], in test [11], in test [12], in test [17], in test [14] and in test [19] was “inactive” each time. Also, the Potency entry in test [20] is “inactive”. In addition, the call in test [9] and in [18] was inactive.
